Reference: the supplement of paper PMC8728848
Shown is part of a subset that was picked to be rich in the strongest signals.

Columns and labels:
Assay in all cases: glycan array binding signal (z-score within array); higher = stronger binding
Conditions in all cases: glycan notation: IUPAC condensed, linker removed
Fuc(a1-2)Gal = target: Fuc(a1-2)Gal
Outline: (§1)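 Negative Z-scores can be read as non-binding. The Z-score is calculated within each array and then averaged across arrays of one protein sequence at different concentrations or buffers and across linkers. Arrays, 3228 in all, were curated from the Consortium for Functional Glycomics database and kept only where the protein sequence was available.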

[1] = target: Fuc(a1-2)Gal(b1-4)GlcNAc(b1-2)Man(a1-3)[Fuc(a1-2)Gal(b1-4)GlcNAc(b1-2)Man(a1-6)]Man(b1-4)GlcNAc(b1-4)GlcNAc
Outline: as §1

[2] = target: Fuc(a1-2)Gal(b1-4)GlcNAc6S
Outline: as §1

[3] = target: Fuc(a1-2)[GalNAc(a1-3)]Gal
Outline: as §1

[4] = target: Fuc(a1-2)[GalNAc(a1-3)]Gal(b1-3)GalNAc(b1-3)Gal(a1-4)Gal(b1-4)Glc
Outline: as §1

[5] = target: Fuc(a1-2)[GalNAc(a1-3)]Gal(b1-4)GlcNAc(b1-2)Man(a1-3)[Fuc(a1-2)[GalNAc(a1-3)]Gal(b1-4)GlcNAc(b1-2)Man(a1-6)]Man(b1-4)GlcNAc(b1-4)GlcNAc
Outline: as §1

[6] = target: Fuc(a1-3)[Gal(b1-4)]GlcNAc(b1-3)GalNAc
Outline: as §1

[7] = target: Fuc(a1-3)[Gal(b1-4)]GlcNAc(b1-4)Gal(b1-4)[Fuc(a1-3)]GlcNAc(b1-4)Gal(b1-4)[Fuc(a1-3)]GlcNAc
Outline: as §1

[8] = target: Fuc(a1-3)[GalNAc(b1-4)]GlcNAc
Outline: as §1

[9] = target: Fuc(a1-3)[GalNAc(b1-4)]GlcNAc6S
Outline: as §1

[10] = target: Gal(a1-4)Gal(b1-4)GlcNAc(b1-3)Gal(b1-4)Glc
Outline: as §1

[11] = target: Gal(b1-4)GlcNAc(b1-2)Man(a1-6)[Man(a1-3)]Man(b1-4)GlcNAc(b1-4)GlcNAc
Outline: as §1

[12] = target: Gal(b1-4)GlcNAc(b1-3)[Gal(b1-4)GlcNAc(b1-6)]GalNAc
Outline: as §1

[13] = target: Gal(b1-4)GlcNAc(b1-6)Gal(b1-4)GlcNAc(b1-6)GalNAc
Outline: as §1

GalNAc4S6S(b1-4)GlcNAc = target: GalNAc4S6S(b1-4)GlcNAc
Outline: as §1

GalNAc6S(b1-4)GlcNAc = target: GalNAc6S(b1-4)GlcNAc
Outline: as §1

[14] = target: GlcNAc(a1-3)Gal(b1-4)GlcNAc
Outline: as §1

[15] = target: GlcNAc(a1-6)Gal(b1-4)GlcNAc
Outline: as §1

[16] = target: GlcNAc(b1-2)Man(a1-3)[GlcNAc(b1-2)Man(a1-6)]Man(b1-4)GlcNAc(b1-4)[Fuc(a1-6)]GlcNAc
Outline: as §1

[17] = target: GlcNAc(b1-3)Gal(b1-4)GlcNAc(b1-2)Man(a1-3)[GlcNAc(b1-3)Gal(b1-4)GlcNAc(b1-2)Man(a1-6)]Man(b1-4)GlcNAc(b1-4)[Fuc(a1-6)]GlcNAc
Outline: as §1

[18] = target: GlcNAc(b1-3)Gal(b1-4)GlcNAc(b1-3)Gal(b1-4)GlcNAc(b1-3)Gal(b1-4)GlcNAc(b1-3)Gal(b1-4)GlcNAc(b1-2)[GlcNAc(b1-3)Gal(b1-4)GlcNAc(b1-3)Gal(b1-4)GlcNAc(b1-3)Gal(b1-4)GlcNAc(b1-3)Gal(b1-4)GlcNAc(b1-6)]Man(a1-6)[GlcNAc(b1-3)Gal(b1-4)GlcNAc(b1-3)Gal(b1-4)GlcNAc(b1-3)Gal(b1-4)GlcNAc(b1-3)Gal(b1-4)GlcNAc(b1-2)Man(a1-3)]Man(b1-4)GlcNAc(b1-4)[Fuc(a1-6)]GlcNAc
Outline: as §1

[19] = target: GlcNAc(b1-3)Gal(b1-4)GlcNAc(b1-6)[GlcNAc(b1-3)]Gal(b1-4)GlcNAc
Outline: as §1

[20] = target: GlcNAc(b1-3)[GlcNAc(b1-6)]GlcNAc(b1-4)GlcNAc
Outline: as §1

GlcNAc(b1-4)GlcNAc = target: GlcNAc(b1-4)GlcNAc
Outline: as §1

[21] = target: Man(a1-2)Man(a1-3)[Man(a1-6)]Man(a1-6)[Man(a1-2)Man(a1-3)]Man(b1-4)GlcNAc(b1-4)GlcNAc
Outline: as §1

[22] = target: Man(a1-2)Man(a1-6)[Man(a1-3)]Man(a1-6)[Man(a1-2)Man(a1-2)Man(a1-3)]Man
Outline: as §1

[23] = target: Man(a1-2)Man(a1-6)[Man(a1-3)]Man(a1-6)[Man(a1-2)Man(a1-2)Man(a1-3)]Man(b1-4)GlcNAc(b1-4)GlcNAc
Outline: as §1

Man(a1-3)[Man(a1-6)]Man = target: Man(a1-3)[Man(a1-6)]Man
Outline: as §1

[24] = target: Man(a1-3)[Man(a1-6)]Man(a1-6)[Man(a1-2)Man(a1-3)]Man(b1-4)GlcNAc(b1-4)GlcNAc
Outline: as §1

[25] = target: Man(a1-3)[Man(a1-6)]Man(a1-6)[Man(a1-3)]Man
Outline: as §1

B1: HHA (Hippeastrum hybrid) (protein)
chain: MQQDCNLVLYDVDKPIWASNTGGLARDCHLNMQSDGNLVVYAPRNQVIWASNTQGENGNYVCILQKDRNVVIYGTARWATGTNIHGAGIVGVPGSAPQNTTAEMIKLVRKYLITK
glycan array binding signal (z-score) (Fuc(a1-2)Gal): -0.215 | glycan array binding signal (z-score) [1]: 0.036 | glycan array binding signal (z-score) [2]: -0.207 | glycan array binding signal (z-score) [3]: -0.21 | glycan array binding signal (z-score) [4]: -0.213 | glycan array binding signal (z-score) [5]: -0.159 | glycan array binding signal (z-score) [6]: -0.17 | glycan array binding signal (z-score) [7]: -0.255 | glycan array binding signal (z-score) [8]: -0.196 | glycan array binding signal (z-score) [9]: -0.214 | glycan array binding signal (z-score) [10]: -0.203 | glycan array binding signal (z-score) [11]: 3.97 | glycan array binding signal (z-score) [12]: -0.247 | glycan array binding signal (z-score) [13]: -0.191 | glycan array binding signal (z-score) (GalNAc4S6S(b1-4)GlcNAc): -0.218 | glycan array binding signal (z-score) (GalNAc6S(b1-4)GlcNAc): -0.209 | glycan array binding signal (z-score) [14]: -0.2 | glycan array binding signal (z-score) [15]: -0.203 | glycan array binding signal (z-score) [16]: -0.168 | glycan array binding signal (z-score) [17]: -0.147 | glycan array binding signal (z-score) [18]: -0.124 | glycan array binding signal (z-score) [19]: -0.185 | glycan array binding signal (z-score) [20]: -0.264 | glycan array binding signal (z-score) (GlcNAc(b1-4)GlcNAc): -0.211 | glycan array binding signal (z-score) [21]: 3.35 | glycan array binding signal (z-score) [22]: 2.72 | glycan array binding signal (z-score) [23]: 3.81 | glycan array binding signal (z-score) (Man(a1-3)[Man(a1-6)]Man): 5.62 | glycan array binding signal (z-score) [24]: 5.57 | glycan array binding signal (z-score) [25]: 5.35
